Data as given in PMC12864922, “TDP-43 directly inhibits mRNA accumulation in neurites through modulation of mRNA stability”.
Whole data set: some 9,900 sequences, median “r (bound/input frequency ratio)” near 0.7, cut for the highest 2% near 6.5. The sample as a whole holds a higher share of the highest values than the screen did.

B1: ENSMUSG00000022095.189|Fam160b2 (ssRNA)
RNA: GGGAGUUCUACAGUCCGACGAUCGCUUCGAUAUCCGCAUGCUAGUUGGCUUCCCUCCUGGGCAAGGAGGAGCAGGCCAGAGCCCCUUUUGCUUCCUUUUCCUGCCCAUGCCACCUCUCGAAGCCGGGCACAGGUUGCCAGGAGGUGACAUGAAAGAGGAGGAAACUCCAUGACCUCUACAUCCCCCGCAGUCCUCCCAGCGGGGGAGGACUUCUCUGCUGCUCCGAAGAACAUCAUGCACUCCUGUGUGUGUGUGUGAGUGUGUGUGUGUGUGUGUGUGUGUGUGUGUGUGUAUGUGUGUGUACUCUUGCGGUCGCACUAGUGUGGAAUUCUCGGGUGUCAAGG
B2: ENSMUSG00000022095.187|Fam160b2 (ssRNA)
RNA: GGGAGUUCUACAGUCCGACGAUCGCUUCGAUAUCCGCAUGCUAAGGCCUGCAGUUGUUGGCUUCCCUCCUGGGCAAGGAGGAGCAGGCCAGAGCCCCUUUUGCUUCCUUUUCCUGCCCAUGCCACCUCUCGAAGCCGGGCACAGGUUGCCAGGAGGUGACAUGAAAGAGGAGGAAACUCCAUGACCUCUACAUCCCCCGCAGUCCUCCCAGCGGGGGAGGACUUCUCUGCUGCUCCGAAGAACAUCAUGCACUCCUGUGUGUGUGUGUGAGUGUGUGUGUGUGUGUGUGUGUGUGUGUGUGUGCUCUUGCGGUCGCACUAGUGUGGAAUUCUCGGGUGUCAAGG
B3: ENSMUSG00000022095.188|Fam160b2 (ssRNA)
RNA: GGGAGUUCUACAGUCCGACGAUCGCUUCGAUAUCCGCAUGCUAGCAGUUGUUGGCUUCCCUCCUGGGCAAGGAGGAGCAGGCCAGAGCCCCUUUUGCUUCCUUUUCCUGCCCAUGCCACCUCUCGAAGCCGGGCACAGGUUGCCAGGAGGUGACAUGAAAGAGGAGGAAACUCCAUGACCUCUACAUCCCCCGCAGUCCUCCCAGCGGGGGAGGACUUCUCUGCUGCUCCGAAGAACAUCAUGCACUCCUGUGUGUGUGUGUGAGUGUGUGUGUGUGUGUGUGUGUGUGUGUGUGUGUAUGUGCUCUUGCGGUCGCACUAGUGUGGAAUUCUCGGGUGUCAAGG
B4: ENSMUSG00000061578.732|Ksr2 (ssRNA)
RNA: GGGAGUUCUACAGUCCGACGAUCGCUUCGAUAUCCGCAUGCUAGGGGUCAUUGUUCAAUCCUGUAUCAAGACCUUGGAGUUGUCUAAGGCUGUGGGUUUUAAAUACCUGCUGCAGGCCUCCCAUCUCUGGCUCUUUGUUUCCACUCUGGCCCAAGUUUGAGUCUCCAUAUGGGCCCUUCCUGUCCUCAUGCCCUGCCUGUCUUCAUUCCACCCAUCCACCCUCCUAAGGAUUGGUCUUGUUCCGAGAGUGAUCCUGGUAACGCCAAGCCUCCCUCUGCCCCUGUGUUGGCUUCUGUGACGGACCUCUUGCGGUCGCACUAGUGUGGAAUUCUCGGGUGUCAAGG
B5: ENSMUSG00000061578.853|Ksr2 (ssRNA)
RNA: GGGAGUUCUACAGUCCGACGAUCGCUUCGAUAUCCGCAUGCUAAAGCAAAGAGCAAUACAGGAAAAGGUCAGGGGUGAGAUGUGUCAUUGCCACUUCCUCCAGCUAGGACCUUUGAGCAUCACAUUGUGAAGCCAUCCAGGGACUUGGGGGUUAGGUCAGAGGUAUCAAUACAUCUCCGGAAACAUCGUCACAGAUACCUAGAGGUACUUCAUUGAUCCCUUGAAAAGCAUGUCUUAAUUCUGUUAAGAUGUCAAUCAAGAUUACACAUCUCACUGCUUCACAGGCCAUCAGGGCCCCAUUCUCUCUUGCGGUCGCACUAGUGUGGAAUUCUCGGGUGUCAAGG
B6: ENSMUSG00000022095.185|Fam160b2|225:238;240:260 (ssRNA)
RNA: GGGAGUUCUACAGUCCGACGAUCGCUUCGAUAUCCGCAUGCUAUUACCUCACAACAGGCCUGCAGUUGUUGGCUUCCCUCCUGGGCAAGGAGGAGCAGGCCAGAGCCCCUUUUGCUUCCUUUUCCUGCCCAUGCCACCUCUCGAAGCCGGGCACAGGUUGCCAGGAGGUGACAUGAAAGAGGAGGAAACUCCAUGACCUCUACAUCCCCCGCAGUCCUCCCAGCGGGGGAGGACUUCUCUGCUGCUCCGAAGAACAUCAUGCACUCCACACACACACACACACACACACACACACACACACACCUCUUGCGGUCGCACUAGUGUGGAAUUCUCGGGUGUCAAGG
B7: ENSMUSG00000022095.197|Fam160b2 (ssRNA)
RNA: GGGAGUUCUACAGUCCGACGAUCGCUUCGAUAUCCGCAUGCUAUUCCUUUUCCUGCCCAUGCCACCUCUCGAAGCCGGGCACAGGUUGCCAGGAGGUGACAUGAAAGAGGAGGAAACUCCAUGACCUCUACAUCCCCCGCAGUCCUCCCAGCGGGGGAGGACUUCUCUGCUGCUCCGAAGAACAUCAUGCACUCCUGUGUGUGUGUGUGAGUGUGUGUGUGUGUGUGUGUGUGUGUGUGUGUGUAUGUGUGUGUAUAUGUGUGUGUGUGUGUGUAUGUGUGUGUGUGUGUGUGAGUGAGUGUGCUCUUGCGGUCGCACUAGUGUGGAAUUCUCGGGUGUCAAGG
B8: ENSMUSG00000022095.187|Fam160b2|213:226;228:260 (ssRNA)
RNA: GGGAGUUCUACAGUCCGACGAUCGCUUCGAUAUCCGCAUGCUAAGGCCUGCAGUUGUUGGCUUCCCUCCUGGGCAAGGAGGAGCAGGCCAGAGCCCCUUUUGCUUCCUUUUCCUGCCCAUGCCACCUCUCGAAGCCGGGCACAGGUUGCCAGGAGGUGACAUGAAAGAGGAGGAAACUCCAUGACCUCUACAUCCCCCGCAGUCCUCCCAGCGGGGGAGGACUUCUCUGCUGCUCCGAAGAACAUCAUGCACUCCACACACACACACACACACACACACACACACACACACACACACACACACCUCUUGCGGUCGCACUAGUGUGGAAUUCUCGGGUGUCAAGG
B9: ENSMUSG00000022095.196|Fam160b2 (ssRNA)
RNA: GGGAGUUCUACAGUCCGACGAUCGCUUCGAUAUCCGCAUGCUAUUUUGCUUCCUUUUCCUGCCCAUGCCACCUCUCGAAGCCGGGCACAGGUUGCCAGGAGGUGACAUGAAAGAGGAGGAAACUCCAUGACCUCUACAUCCCCCGCAGUCCUCCCAGCGGGGGAGGACUUCUCUGCUGCUCCGAAGAACAUCAUGCACUCCUGUGUGUGUGUGUGAGUGUGUGUGUGUGUGUGUGUGUGUGUGUGUGUGUAUGUGUGUGUAUAUGUGUGUGUGUGUGUGUAUGUGUGUGUGUGUGUGUGAGUGCUCUUGCGGUCGCACUAGUGUGGAAUUCUCGGGUGUCAAGG
B10: ENSMUSG00000022095.198|Fam160b2 (ssRNA)
RNA: GGGAGUUCUACAGUCCGACGAUCGCUUCGAUAUCCGCAUGCUAUUCCUGCCCAUGCCACCUCUCGAAGCCGGGCACAGGUUGCCAGGAGGUGACAUGAAAGAGGAGGAAACUCCAUGACCUCUACAUCCCCCGCAGUCCUCCCAGCGGGGGAGGACUUCUCUGCUGCUCCGAAGAACAUCAUGCACUCCUGUGUGUGUGUGUGAGUGUGUGUGUGUGUGUGUGUGUGUGUGUGUGUGUAUGUGUGUGUAUAUGUGUGUGUGUGUGUGUAUGUGUGUGUGUGUGUGUGAGUGAGUGUGUGUGUGCUCUUGCGGUCGCACUAGUGUGGAAUUCUCGGGUGUCAAGG
B11: ENSMUSG00000022095.195|Fam160b2 (ssRNA)
RNA: GGGAGUUCUACAGUCCGACGAUCGCUUCGAUAUCCGCAUGCUAAGCCCCUUUUGCUUCCUUUUCCUGCCCAUGCCACCUCUCGAAGCCGGGCACAGGUUGCCAGGAGGUGACAUGAAAGAGGAGGAAACUCCAUGACCUCUACAUCCCCCGCAGUCCUCCCAGCGGGGGAGGACUUCUCUGCUGCUCCGAAGAACAUCAUGCACUCCUGUGUGUGUGUGUGAGUGUGUGUGUGUGUGUGUGUGUGUGUGUGUGUGUAUGUGUGUGUAUAUGUGUGUGUGUGUGUGUAUGUGUGUGUGUGUGUGCUCUUGCGGUCGCACUAGUGUGGAAUUCUCGGGUGUCAAGG
B12: ENSMUSG00000022095.181|Fam160b2 (ssRNA)
RNA: GGGAGUUCUACAGUCCGACGAUCGCUUCGAUAUCCGCAUGCUAAGAGCACUCGGGCGGCGCCAGGCAUUACCUCACAACAGGCCUGCAGUUGUUGGCUUCCCUCCUGGGCAAGGAGGAGCAGGCCAGAGCCCCUUUUGCUUCCUUUUCCUGCCCAUGCCACCUCUCGAAGCCGGGCACAGGUUGCCAGGAGGUGACAUGAAAGAGGAGGAAACUCCAUGACCUCUACAUCCCCCGCAGUCCUCCCAGCGGGGGAGGACUUCUCUGCUGCUCCGAAGAACAUCAUGCACUCCUGUGUGUGUGUGCUCUUGCGGUCGCACUAGUGUGGAAUUCUCGGGUGUCAAGG
B13: ENSMUSG00000058297.304|Spock2|17:22 (ssRNA)
RNA: GGGAGUUCUACAGUCCGACGAUCGCUUCGAUAUCCGCAUGCUAAGUGAGGGCAGCCCCCACACACGUGGAAGAGGCUGGGCAGCUAGCUACUGGGGACCUUGUGCUGAGGCUUCCAGGACAAAGCCCCAGUCUGGCUCUCCCCCAGCCUCUCAGGGGCACUGGCUGGUCACAUCCACUGAGUAUUGAUCGGUUGGACUUUAGGGAAGAGCCUCCUCCUUCCCAUUCCUUUCUGCCACCCUGGAAUGGCCACCUUAAUCGUCAUCUCCUCGGGGGGAAUACGGAAAUGUCACCAAGCUCCAUAACUCUUGCGGUCGCACUAGUGUGGAAUUCUCGGGUGUCAAGG

Each binder was assayed against TDP-43 (Homo sapiens, UniProt Q13148 1-414) (assay: RNA Bind-n-Seq with designed 260-mer pool; 25 mM Tris-HCl, 150 mM KCl, 3 mM MgCl2, BSA (printed 500 mg/mL), 20 units/mL SUPERase IN; pH not stated; 500 nM RNA pool, 1 h, 4 C; TDP-43 5, 50, 500 nM; high values mean tight binding). Conditions: protein: recombinant; tags: SBP (GST cleaved off with PreScission; pGEX-GST-SBP).
Chain of TDP-43 (Q13148 whole entry): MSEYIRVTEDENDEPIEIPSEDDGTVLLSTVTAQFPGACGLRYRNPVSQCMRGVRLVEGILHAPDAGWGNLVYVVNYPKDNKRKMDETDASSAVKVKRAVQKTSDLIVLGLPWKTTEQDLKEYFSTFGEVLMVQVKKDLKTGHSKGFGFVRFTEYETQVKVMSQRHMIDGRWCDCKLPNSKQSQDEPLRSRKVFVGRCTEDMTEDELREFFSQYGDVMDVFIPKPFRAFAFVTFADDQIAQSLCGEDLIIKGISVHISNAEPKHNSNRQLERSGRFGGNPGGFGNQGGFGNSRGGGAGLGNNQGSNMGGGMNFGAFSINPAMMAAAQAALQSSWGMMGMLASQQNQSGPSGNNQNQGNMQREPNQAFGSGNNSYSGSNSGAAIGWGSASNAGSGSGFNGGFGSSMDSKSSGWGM
How it was run: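 An in vitro-transcribed pool of 260-nt 3′ UTR oligos (500 nM) was incubated for 1 h at 4 °C with recombinant SBP-tagged TDP-43 at 5, 50 or 500 nM held on streptavidin beads. The buffer contained 25 mM Tris-HCl, 150 mM KCl, 3 mM MgCl2, BSA and SUPERase IN. Biotin-eluted bound RNA was sequenced, and binding, R, is each oligo's normalized read abundance in the bound sample over that in input.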
B1 was tested, and the binding signal was 5.45 R (bound/input frequency ratio). B2 was tested, and the binding signal was 6.28 R (bound/input frequency ratio). For B3, the binding signal was 7.09 R (bound/input frequency ratio). For B4, the binding signal was 1.54 R (bound/input frequency ratio). For B5, the binding signal was 0.223 R (bound/input frequency ratio). In the case of B6, the binding signal is reported as 2.7 R (bound/input frequency ratio). B7 was tested, and the binding signal was 6.5 R (bound/input frequency ratio). B8 was tested, and the binding signal was 1.89 R (bound/input frequency ratio). With B9 the binding signal was 6.8 R (bound/input frequency ratio). In the case of B10, the binding signal is reported as 10 R (bound/input frequency ratio). In the case of B11, the binding signal is reported as 9.34 R (bound/input frequency ratio). With B12 the binding signal was 0.283 R (bound/input frequency ratio). For B13, the binding signal was 0.535 R (bound/input frequency ratio).
